# Experimental data reported in PubChem BioAssay (Tox21).
# Values without a mark were called inactive. Inconclusive results are not listed. Where a call stands in place of a potency, no number is given. Activity calls are given as the source filed them. Unless noted, the call rests on the fitted dose curve; in most records, active means well fitted curve in the direction sought with a large enough effect in the repeat runs; inconclusive means weak or mixed curves; inactive means no such curve, though single readings can be large; an effect the other way counts as inactive or inconclusive.
# Assays:
# [1] = qHTS assay to identify small molecule HDAC inhibitors - cell viability counter screen (AID 1259365); further: series mostly up to about 92 µM; nearly all actives have a fitted effect of over 50% in size
# In short: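 To flag cytotoxic hits, 1,500 wild-type HCT-116 cells per well, plated the day before, receive test compounds for 2hr at 37 C before CellTiter-Glo reagent and a luminescence read.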
# [2] = qHTS assay to identify small molecule agonists of the sonic hedgehog signaling (Shh) pathway - cell viability counter screen (AID 1259366); further: nearly all actives have a fitted effect of over 50% in size
# In short: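 Fluorescence from CellTiter-Fluor reports live cells in this counter screen. NIH/3T3-derived Gli1-Luc reporter cells receive test compounds for 24hr at 37C; reagent goes in at 23hr.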
# [3] = qHTS assay to identify small molecule antagonists of the sonic hedgehog signaling (Shh) pathway - cell viability counter screen (AID 1259367); further: nearly all actives have a fitted effect of over 55% in size
# In short: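 Cells: 3T3 Gli1-Luc, 2,000/well, 4 hr pre-incubation. Compounds in DMSO, then conditioned medium. Incubation 24 hr, 37C, 5% CO2. CellTiter-Fluor at 23 hr, 1 hr, fluorescence.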
# [4] = qHTS assay to identify small molecule agonists of the sonic hedgehog signaling (Shh) pathway (AID 1259368; calls by dose curve; further: series mostly up to about 92 µM; nearly all actives have a fitted effect of over 15% in size)
# In short: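 NIH/3T3-derived 3T3Gli1-Luc cells carrying a stably integrated Gli1 response element–firefly luciferase reporter were plated, left 4 hr at 37 C, then given compounds in DMSO for 24 hr. Luminescence was read 30 min after adding luciferase reagent.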
# [5] = qHTS assay to identify small molecule antagonists of the sonic hedgehog signaling (Shh) pathway (AID 1259369; calls by dose curve; further: nearly all actives have a fitted effect of over 45% in size)
# In short: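 NIH/3T3-derived 3T3Gli1-Luc cells with stably integrated Gli1-Luc reporter were preincubated 4hr at 37 C, then given compounds in DMSO plus Shh conditioned medium and incubated 24hr. Firefly luciferase luminescence read after 30min reagent at room temperature.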
# [6] = molecular target: Estrogen receptor beta (Homo sapiens) (UniProt Q92731); assay: qHTS assay to identify small molecule agonists of the estrogen receptor beta (ER-beta) signaling pathway (AID 1259377; active means well fitted activation curve with a large enough effect in the signal ratio in the repeat runs, not every such curve was filed as active; the % refers to the signal ratio)
# Estrogen receptor beta (Homo sapiens), sequence (Q92731 whole entry, looked up): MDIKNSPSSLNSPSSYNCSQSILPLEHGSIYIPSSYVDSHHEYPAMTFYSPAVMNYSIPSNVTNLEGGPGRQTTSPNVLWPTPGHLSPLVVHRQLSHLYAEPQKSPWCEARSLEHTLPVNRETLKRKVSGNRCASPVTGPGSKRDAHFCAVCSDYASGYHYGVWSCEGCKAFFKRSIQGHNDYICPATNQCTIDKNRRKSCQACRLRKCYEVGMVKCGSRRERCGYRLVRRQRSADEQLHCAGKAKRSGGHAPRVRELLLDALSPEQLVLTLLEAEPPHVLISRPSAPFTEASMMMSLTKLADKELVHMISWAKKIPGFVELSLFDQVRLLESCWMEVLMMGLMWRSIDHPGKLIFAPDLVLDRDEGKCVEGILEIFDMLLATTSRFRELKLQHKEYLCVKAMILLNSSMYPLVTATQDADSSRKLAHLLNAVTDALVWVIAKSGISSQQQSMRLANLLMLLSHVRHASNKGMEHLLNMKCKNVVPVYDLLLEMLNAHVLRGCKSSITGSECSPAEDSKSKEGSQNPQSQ
# In short: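 Screening used GripTite ER-beta-UAS-bla cells held in 2% charcoal-stripped FBS medium. After overnight (16 hr) compound incubation at 37C, beta-lactamase activity was detected with a FRET substrate by fluorescence.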
# [7] = molecular target: Estrogen receptor beta (Homo sapiens) (UniProt Q92731); assay: qHTS assay to identify small molecule antagonists of the estrogen receptor beta (ER-beta) signaling pathway (AID 1259378; active means well fitted inhibition curve with a large enough effect in the signal ratio in the repeat runs, not every such curve was filed as active; the % refers to the signal ratio)
# In short: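 Antagonist mode: compounds added to beta-lactamase reporter HEK293T ER-beta-UAS cells stimulated with E2 (1nM final), 16 hr at 37C. LiveBLAzer B/G FRET substrate, 2 hours room temperature, fluorescence read-out.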
# [8] = qHTS assay to identify small molecule agonists of the androgen receptor (AR) signaling pathway in the presence of an antagonist - cell viability counter screen (AID 1259379); further: series mostly up to about 92 µM; nearly all actives have a fitted effect of over 25% in size
# In short: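 MDA-kb2 human breast carcinoma cells (stable MMTV-luciferase, AR/GR responsive) were seeded 3,000 cells/well, pre-incubated 5 hr at 37C without CO2, then given 3.0uM nilutamide and compounds at 15 concentrations for 16 hr. Viability was read by CellTiter-Fluor fluorescence.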
# [9] = qHTS assay to identify small molecule agonists of the estrogen receptor beta (ER-beta) signaling pathway - cell viability counter screen (AID 1259380); further: nearly all actives have a fitted effect of over 30% in size
# In short: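 ER-beta-UAS-bla HEK293T cells in medium with 2% charcoal-stripped FBS were preincubated 6 hr at 37C, dosed with compound in DMSO for 16 hr, then after the bla read, CellTiter-Glo was added for 30 min at room temperature; luminescence recorded.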
# [10] = qHTS assay to identify small molecule antagonists of the estrogen receptor beta (ER-beta) signaling pathway - cell viability counter screen (AID 1259382);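 further: HEK293T cells carrying ER-beta-UAS-bla reporter stimulated with estradiol; series mostly up to about 92 µM; nearly all actives have a fitted effect of over 55% in size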
# In short: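 ER-beta-UAS-bla HEK293T cells (2,000/well, 2% charcoal-stripped FBS) were pre-incubated 6 hr at 37C, then given compound plus 1nM final 17-beta-estradiol for 16 hr. Viability was read in the same wells by CellTiter-Glo luminescence after 30 min at room temperature.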
# [11] = molecular target: Estrogen receptor (Homo sapiens) (UniProt P03372); assay: qHTS assay to identify small molecule agonists of the estrogen receptor alpha (ER-alpha) signaling pathway in the presence of an antagonist (AID 1259383; calls by dose curve; further: top concentration of the series differs between compounds; nearly all actives have a fitted effect of over 15% in size)
# Estrogen receptor (Homo sapiens), sequence (P03372 whole entry, looked up): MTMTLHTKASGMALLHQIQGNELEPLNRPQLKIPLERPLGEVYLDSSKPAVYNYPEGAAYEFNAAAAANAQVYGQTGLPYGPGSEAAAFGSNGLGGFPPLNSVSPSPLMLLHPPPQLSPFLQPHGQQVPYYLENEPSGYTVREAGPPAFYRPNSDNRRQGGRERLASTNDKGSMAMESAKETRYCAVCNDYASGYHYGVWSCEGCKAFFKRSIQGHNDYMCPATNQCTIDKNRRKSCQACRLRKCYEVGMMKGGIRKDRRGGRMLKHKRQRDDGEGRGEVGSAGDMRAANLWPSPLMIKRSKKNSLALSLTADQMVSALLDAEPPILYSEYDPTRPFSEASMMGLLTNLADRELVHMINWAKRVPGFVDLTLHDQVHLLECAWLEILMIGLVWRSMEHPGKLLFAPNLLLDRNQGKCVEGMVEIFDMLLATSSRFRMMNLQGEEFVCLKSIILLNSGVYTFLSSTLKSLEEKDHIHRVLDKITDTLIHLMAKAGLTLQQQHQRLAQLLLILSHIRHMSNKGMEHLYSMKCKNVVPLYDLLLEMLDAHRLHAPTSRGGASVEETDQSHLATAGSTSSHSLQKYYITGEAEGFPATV
# In short: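 VM7Luc4E2 cells (endogenous full-length ER-alpha, 4×ERE-luciferase) were precultured 5 days in phenol red-free medium with 10% charcoal-stripped FBS, given 10.0nM ICI-182,780 (final), then treated with compounds at 15 concentrations for 22hr at 37C; luminescence read with ONE-Glo.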
# [12] = qHTS assay to identify small molecule agonists or antagonists of the thyroid stimulating hormone receptor (TSHR) signaling pathway - wild type cell line counter screen (AID 1259384; calls by dose curve)
# In short: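 Counter screen in untransfected Hek293: compounds (15-point titration, triplicate) plus phosphodiesterase inhibitor Ro20-1724 added after 18 h plating; 30 min RT. Intracellular cAMP via competitive d2/cryptate immunoassay, 1 h incubation.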
# [13] = molecular target: Thyrotropin receptor (Homo sapiens) (UniProt P16473); assay: qHTS assay to identify small molecule antagonists of the thyroid stimulating hormone receptor (TSHR) signaling pathway (AID 1259385; calls by dose curve; further: nearly all actives have a fitted effect of over 20% in size)
# Thyrotropin receptor (Homo sapiens), sequence (P16473 whole entry, looked up): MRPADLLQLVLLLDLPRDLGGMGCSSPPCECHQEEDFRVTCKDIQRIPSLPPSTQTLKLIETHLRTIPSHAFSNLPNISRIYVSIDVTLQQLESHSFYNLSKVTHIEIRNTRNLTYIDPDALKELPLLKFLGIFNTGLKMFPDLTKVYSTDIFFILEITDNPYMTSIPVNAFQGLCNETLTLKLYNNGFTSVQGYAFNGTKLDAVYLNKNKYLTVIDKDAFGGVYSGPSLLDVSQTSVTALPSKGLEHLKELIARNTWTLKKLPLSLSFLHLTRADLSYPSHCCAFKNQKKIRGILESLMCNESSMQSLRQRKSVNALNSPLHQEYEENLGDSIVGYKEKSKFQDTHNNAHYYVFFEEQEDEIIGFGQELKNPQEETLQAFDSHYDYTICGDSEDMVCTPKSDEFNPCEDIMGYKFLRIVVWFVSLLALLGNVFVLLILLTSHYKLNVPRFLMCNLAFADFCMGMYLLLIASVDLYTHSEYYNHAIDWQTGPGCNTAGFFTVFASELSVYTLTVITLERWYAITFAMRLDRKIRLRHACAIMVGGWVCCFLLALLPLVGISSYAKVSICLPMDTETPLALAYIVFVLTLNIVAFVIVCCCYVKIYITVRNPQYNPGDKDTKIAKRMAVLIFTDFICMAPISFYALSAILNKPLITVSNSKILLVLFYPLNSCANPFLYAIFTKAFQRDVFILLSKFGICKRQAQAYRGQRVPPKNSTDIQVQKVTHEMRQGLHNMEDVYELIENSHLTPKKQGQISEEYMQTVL
# In short: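 Antagonist mode: compound-treated TSHR-expressing HEK293 cells were stimulated with 1.5 ng/mL TSH (final) in presence of Ro20-1724 for 30 min at RT. HTRF cAMP detection after 1 h; each compound tested at 15 concentrations, triplicate.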
# [14] = qHTS assay to identify small molecule agonists of the estrogen receptor alpha (ER-alpha) signaling pathway in the presence of an antagonist - cell viability counter screen (AID 1259386);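 further: series mostly up to about 92 µM; cells exposed to compounds for 22 h at 37 °C before the viability read; nearly all actives have a fitted effect of over 30% in size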
# In short: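 VM7Luc4E2 cells (endogenous full-length ER-alpha, 4×ERE-luciferase) were held 5 days in phenol red-free medium with 10% charcoal-stripped FBS, plated, then given 10.0nM ICI-182,780 and compounds at 15 concentrations for 22hr at 37C; viability read by CellTiter-Fluor fluorescence.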
# [15] = molecular target: Progesterone receptor (Homo sapiens) (UniProt P06401); assay: qHTS assay to identify small molecule agonists of the progesterone receptor (PR) signaling pathway (AID 1346784; calls by dose curve; further: nearly all actives have a fitted effect of over 30% in size; further: potency means the concentration at half of the fitted maximal effect)
# Progesterone receptor (Homo sapiens), sequence (P06401 whole entry, looked up): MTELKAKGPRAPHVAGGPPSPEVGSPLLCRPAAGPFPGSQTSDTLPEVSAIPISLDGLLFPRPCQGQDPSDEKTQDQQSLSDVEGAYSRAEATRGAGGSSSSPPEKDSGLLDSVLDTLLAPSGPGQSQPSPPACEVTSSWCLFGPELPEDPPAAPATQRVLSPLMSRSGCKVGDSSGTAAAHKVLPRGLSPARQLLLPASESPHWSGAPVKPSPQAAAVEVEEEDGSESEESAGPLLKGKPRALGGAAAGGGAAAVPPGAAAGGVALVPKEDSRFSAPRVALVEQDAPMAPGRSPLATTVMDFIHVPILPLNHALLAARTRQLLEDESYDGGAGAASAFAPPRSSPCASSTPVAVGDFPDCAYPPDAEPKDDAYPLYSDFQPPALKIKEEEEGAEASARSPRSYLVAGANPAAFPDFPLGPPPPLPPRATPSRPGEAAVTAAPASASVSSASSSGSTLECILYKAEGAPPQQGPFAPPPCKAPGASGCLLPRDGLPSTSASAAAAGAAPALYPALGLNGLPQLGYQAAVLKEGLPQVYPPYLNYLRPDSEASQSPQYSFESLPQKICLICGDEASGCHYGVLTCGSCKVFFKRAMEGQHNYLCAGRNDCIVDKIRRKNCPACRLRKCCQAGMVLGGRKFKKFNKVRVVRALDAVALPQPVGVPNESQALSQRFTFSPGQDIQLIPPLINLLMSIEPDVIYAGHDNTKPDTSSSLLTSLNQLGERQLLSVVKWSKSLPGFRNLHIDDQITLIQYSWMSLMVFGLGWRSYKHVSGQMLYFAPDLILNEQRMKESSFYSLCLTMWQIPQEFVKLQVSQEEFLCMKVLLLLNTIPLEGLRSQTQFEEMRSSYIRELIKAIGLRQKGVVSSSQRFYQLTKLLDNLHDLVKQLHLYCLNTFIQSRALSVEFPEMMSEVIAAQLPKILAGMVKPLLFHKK
# In short: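 Seed PR-UAS-bla HEK 293T cells (2% charcoal-stripped FBS), incubate 6 hr at 37C; add compounds in DMSO, 16 hr at 37C; add LiveBLAzer B/G substrate, 2 hr RT; read fluorescence intensity.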
# [16] = molecular target: Progesterone receptor (Homo sapiens) (UniProt P06401); assay: qHTS assay to identify small molecule antagonists of the progesterone receptor (PR) signaling pathway (AID 1346795; active means well fitted inhibition curve with a large enough effect in the signal ratio in the repeat runs, not every such curve was filed as active; the % refers to the signal ratio)
# In short: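 Screening used a GripTite HEK293T line with PR-responsive UAS-beta-lactamase. Cells were challenged with compound in the presence of 1 nM R5020 final for 16 hr at 37C; B/G FRET substrate, 2 hr room temperature, fluorescence.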
# [17] = qHTS assay to identify small molecule antagonists of the progesterone receptor (PR) signaling pathway - cell viability counter screen (AID 1346798); further: series mostly up to about 92 µM; nearly all actives have a fitted effect of over 50% in size
# In short: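 Measures cytotoxicity in parallel with the PR antagonist reporter read: HEK293T PR-UAS-bla cells get compound and R5020 for 16 hr, and remaining viable cells are quantified by CellTiter-Glo luminescence.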
# [18] = qHTS assay to identify small molecule agonists of the progesterone receptor (PR) signaling pathway - cell viability counter screen (AID 1346799; calls by dose curve; further: nearly all actives have a fitted effect of over 45% in size)
# In short: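 Using the same plates as the PR reporter screen, HEK293T PR-UAS-bla cells received compounds for 16 hr at 37C and were then lysed with CellTiter-Glo; luminescence was read 30 min later at room temperature.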
# [19] = qHTS assay to identify small molecule antagonists of the TGF-beta/Smad signaling pathway - cell viability counter screen (AID 1346824); further: nearly all actives have a fitted effect of over 50% in size
# In short: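 Cytotoxicity counter-screen run in the same wells as the beta-lactamase Smad reporter read: CellTiter-Glo luminescence after 30 min at room temperature. HEK 293T SBE-bla cells had 5 hr compound exposure at 37 C with TGF-beta1 (0.25 ng/mL stock).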
# [20] = molecular target: Androgen receptor (Homo sapiens) (UniProt P10275); assay: qHTS assay to identify small molecule agonists of the androgen receptor (AR) signaling pathway in the presence of an antagonist (AID 1259381; calls by dose curve; further: nearly all actives have a fitted effect of over 15% in size)
# Androgen receptor (Homo sapiens), sequence (P10275 whole entry, looked up): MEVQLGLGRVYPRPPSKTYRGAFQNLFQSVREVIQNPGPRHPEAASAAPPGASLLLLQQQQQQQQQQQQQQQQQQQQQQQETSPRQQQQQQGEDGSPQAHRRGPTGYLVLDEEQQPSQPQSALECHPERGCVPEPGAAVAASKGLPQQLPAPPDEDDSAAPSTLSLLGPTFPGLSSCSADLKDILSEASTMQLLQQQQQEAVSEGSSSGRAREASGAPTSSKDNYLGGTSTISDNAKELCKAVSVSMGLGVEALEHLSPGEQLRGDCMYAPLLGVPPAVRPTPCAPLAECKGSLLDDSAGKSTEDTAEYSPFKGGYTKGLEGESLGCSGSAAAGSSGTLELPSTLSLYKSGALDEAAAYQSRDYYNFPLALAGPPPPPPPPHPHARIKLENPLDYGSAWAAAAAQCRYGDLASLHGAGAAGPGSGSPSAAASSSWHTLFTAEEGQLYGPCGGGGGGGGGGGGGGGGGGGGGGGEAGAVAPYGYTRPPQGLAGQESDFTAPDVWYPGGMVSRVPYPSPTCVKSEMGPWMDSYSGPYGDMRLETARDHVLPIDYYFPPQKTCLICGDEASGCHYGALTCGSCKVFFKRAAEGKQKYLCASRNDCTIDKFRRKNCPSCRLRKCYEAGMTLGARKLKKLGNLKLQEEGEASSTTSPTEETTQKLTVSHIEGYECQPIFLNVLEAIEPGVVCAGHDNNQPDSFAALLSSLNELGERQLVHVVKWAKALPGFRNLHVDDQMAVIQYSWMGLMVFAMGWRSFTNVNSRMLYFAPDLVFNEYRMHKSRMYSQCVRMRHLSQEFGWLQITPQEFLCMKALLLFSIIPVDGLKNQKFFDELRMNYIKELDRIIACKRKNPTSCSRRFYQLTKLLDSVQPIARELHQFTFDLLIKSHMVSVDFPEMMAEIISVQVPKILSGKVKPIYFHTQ
# In short: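 MDA-kb2 human breast carcinoma cells carrying an MMTV-luciferase reporter (AR- and GR-responsive) were treated with compounds at 15 concentrations plus 3.0uM final nilutamide for 16hr at 37C without CO2; luminescence was read after ONE-Glo addition.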
Structure (SMILES),outcome [1],outcome [2],outcome [3],outcome [4],Potency [5],Potency [6],outcome [7],outcome [8],Potency [9],outcome [10],Potency [11],outcome [12],outcome [13],outcome [14],Potency [15],Potency [16],outcome [17],Potency [18],outcome [19],outcome [20]
CCOC(=O)CC(C(C)=O)C(C)=O,inactive,inactive,inactive,inactive,inactive,inactive,inactive,inactive,inactive,inactive,inactive,inactive,inactive,inactive,inactive,inactive,inactive,inactive,inactive,–
Cc1ccc(N)nc1,inactive,inactive,inactive,inactive,inactive,inactive,inactive,inactive,inactive,inactive,inactive,inactive,inactive,inactive,inactive,inactive,inactive,inactive,inactive,inactive
CC(C)(C)C(=O)CCc1ccc(Cl)cc1,inactive,inactive,inactive,inactive,inactive,inactive,inactive,inactive,inactive,inactive,inactive,inactive,inactive,inactive,–,inactive,–,inactive,inactive,–
O=C(O)Cc1c(Cl)ccc(Cl)c1Cl,inactive,inactive,inactive,inactive,inactive,inactive,inactive,inactive,inactive,inactive,inactive,inactive,inactive,inactive,–,inactive,inactive,–,inactive,–
C/C=C/C(=O)CCCC,inactive,inactive,inactive,inactive,inactive,inactive,inactive,inactive,inactive,inactive,inactive,inactive,inactive,inactive,inactive,inactive,inactive,inactive,inactive,–
CNC(C)=O,inactive,inactive,inactive,inactive,inactive,inactive,inactive,inactive,inactive,inactive,inactive,inactive,inactive,inactive,inactive,inactive,inactive,–,inactive,–
CCN(CC)CC(=O)Oc1ccc(NC(C)=O)cc1,inactive,inactive,inactive,inactive,inactive,inactive,inactive,inactive,inactive,inactive,–,inactive,inactive,inactive,inactive,inactive,inactive,–,inactive,inactive
CC/C=C/CCCCCCCCCCOC(C)=O,inactive,inactive,inactive,inactive,inactive,inactive,inactive,inactive,inactive,inactive,inactive,inactive,inactive,inactive,inactive,inactive,inactive,inactive,inactive,–
CCCCC(O)/C=C(C)/C=C/C=C/C(=O)N1CCCC1=O (stereo not given),inactive,inactive,inactive,inactive,inactive,inactive,inactive,inactive,–,inactive,inactive,inactive,inactive,inactive,inactive,inactive,inactive,–,inactive,–
C/C=C(\C)C=O,inactive,inactive,inactive,inactive,inactive,inactive,inactive,inactive,–,inactive,inactive,inactive,inactive,inactive,21.8 µM (active),–,inactive,inactive,inactive,–
Cc1ccc2ccccc2n1,inactive,inactive,inactive,inactive,inactive,inactive,inactive,inactive,inactive,–,–,inactive,inactive,inactive,inactive,inactive,inactive,inactive,inactive,–
CC1(C)CC(N)CC(C)(C)N1,inactive,inactive,inactive,inactive,inactive,inactive,inactive,inactive,–,inactive,–,inactive,inactive,–,inactive,inactive,inactive,inactive,inactive,–
CCCCc1ccc(Cl)cc1,inactive,inactive,inactive,inactive,inactive,inactive,inactive,inactive,inactive,–,inactive,inactive,inactive,inactive,inactive,inactive,inactive,inactive,inactive,–
CCCCCCCCOCCC#N,inactive,inactive,inactive,inactive,inactive,inactive,–,inactive,inactive,inactive,–,inactive,inactive,inactive,–,–,inactive,inactive,inactive,–
COC(=O)c1ccccc1Cl,inactive,inactive,inactive,inactive,inactive,inactive,inactive,inactive,inactive,inactive,–,–,–,inactive,–,–,inactive,–,inactive,–
